Test results reported in PubChem BioAssay AID1645870 (National Center for Advancing Translational Sciences (NCATS), 2021).
Where “and” joins values, the source holds several entries; their conditions need not be identical. Equal values may be shown once. Out of some 59,000 compounds screened, about 1,500 (2.5%) were called active. Another 10% or so got no clear call; they are omitted. The sample holds actives, similar compounds and a random draw of the others, so the mix is not that of the screen. Calls follow the shape of the dose curve; as a rule, active = well fitted inhibition curve with a large enough effect; inconclusive = small, poorly fitted or top-dose-only effect; inactive = flat fitted curve, though single readings scatter. Some compounds were tested as several samples or in several runs, with calls that do not always agree.

biological target: N-terminal Xaa-Pro-Lys N-methyltransferase 1 (Homo sapiens) (UniProt Q9BV86); assay: Primary qHTS for Inhibitors of N-terminal methyltransferase 1 (NTMT1): MTaseGlo Assay; details: NTMT1 MTase-Glo SAH luminescence, purified enzyme; series mostly up to 114 µM; activity change, negative = inhibition: at the top concentration; also: nearly all actives have a fitted effect of over 65% in size;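 as to activity change, negative = inhibition: plate controls were DMSO vehicle for no effect and no enzyme for full effect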
Sequence (Q9BV86 whole entry, looked up): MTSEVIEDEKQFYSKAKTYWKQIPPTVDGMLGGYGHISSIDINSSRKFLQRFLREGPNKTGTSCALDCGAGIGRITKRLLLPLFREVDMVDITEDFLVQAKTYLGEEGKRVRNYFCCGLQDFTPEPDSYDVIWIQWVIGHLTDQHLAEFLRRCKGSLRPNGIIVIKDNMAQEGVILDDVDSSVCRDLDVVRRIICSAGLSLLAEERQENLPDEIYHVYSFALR
From the text: Assay Submitter (PI): Rong Huang Ph.D.
Purdue University, West Lafayette, IN 47907
The N-terminal methytransferase 1 is the first methyltransferase that methylates protein alpha-N-amines and plays an important role in regulating cell mitosis, chromatin interactions and DNA repair. It is observed to be over-expressed in various cancer patient tissues like malignant melanoma and colorectal cancer tissues. Knockdown of NTMT1 in cancer cells causes cell mitotic defects and enhances sensitivity to DNA damaging chemotherapeutics. […] These critical cellular processes in which NTMT1 is implicated, coupled with emerging links to cellular dysfunction, strengthen the inference that NTMT1 is a compelling novel anticancer target. Progress have been made in understanding the molecular properties of NTMT1 and the biological consequences of protein alpha-N-terminal methylation, but there are no specific small molecule probes available for NTMT1 to fully characterize its MTase activity. To address this unmet need, a panel of assay is created and established to enable quantitative high-throughput screening (qHTS) for novel, potent, and selective small molecule NTMT1 inhibitors. Two orthogonal qHTS that use different reagents (ThioGlo vs. MTaseGlo) are developed for primary robotic screening against the NCATS chemical library of more than 400,000 small molecules. Identified inhibitors are reacquired, validated, and further characterized.
MTaseGlo Assay is a luminescence screen that measure the activity of methyltransferases based on the reaction product S-adenosyl homocysteine (SAH). The substrate SAM is converted to SAH upon enzyme activation. MTase-Glo reagent and detection solution convert SAH to ATP and measure the light from the luciferase reaction.
Materials: NTMT1 enzyme, substrate SPKRIA, control peptide RCC1-6 is provided by the Huang laboratory.
SEQUENCE No. (e.g., 1, 2, 3, etc.); […] (e.g., Cells, Incubation, Reagent, etc.); VALUE; DESCRIPTION
1; Enzyme; 3 uL; Dispense enzyme mixture (final concentrations of 125 nM NTMT1 and 100 uM SAM) into Greiner 1536-well white / solid bottom assay plate (Greiner Bio One, Monroe, NC).
2; Compounds; 23 nL; Compounds and controls were transferred via a Kalypsys Pin Tool (Wako USA) equipped with a 1536-slotted pin array (Wako Automation, Richmond, VA)
3; Incubation; 15 min; Incubate at room temperature
4; Substrate; 1 uL; Dispense 1 uL of substrate at final concentration of 1 uM. Buffer solution was dispensed in control wells. The assay plate was covered with metal lids.
5; Incubation; 30 min; Incubate at room temperature, protected from lights.
6; Reagent; 1 uL; Dispensed 5x MTase-Glo detection reagent (R) into the assay plate. The plate was covered with metal lids.
7; Incubation; 30 min; Incubate the assay plates at room temperature in the dark to allow for SAH to be converted to ADP.
8; Reagent; 5 uL; Dispense 5 uL of 1x MTase-Glo Detection Solution (R) to allow for ADP to be converted to ATP which was then detected with a luciferase reaction.
9; Centrifuge; 15 sec; Centrifuge the assay plate for 15 seconds at 1000 RPM.
10; Incubation; 30 min; Assay plates were incubation at room temperature in the dark.
11; Detection; Luminescence; Plates were read on ViewLux detector (PerkinElmer). Data were normalized to no-enzyme (0% activity) and no-inhibitor (DMSO; 100%) controls, and the resulting percent inhibition data were fitted to a 4-parameter Hill equation using GraphPad Prism.
Potency is read from the fitted curve at half-maximal effect.

Row | Compound | activity change, negative = inhibition | Potency
1 | COc1cc(F)c(S(=O)(=O)N2CCCN(S(=O)(=O)c3ccc(N)cc3)CC2)c(F)c1 | -9.22% [at 57.5 µM] (inactive) | 
2 | O=C1CCc2cc(S(=O)(=O)Nc3cccc(Oc4ccccc4)c3)ccc2N1 | -1.41% (inactive) | 
3 | C=C1C[C@@H]2CC[C@@]34C[C@H]5O[C@H]6[C@@H](O3)[C@H]3O[C@H](CC[C@@H]3O[C@H]6[C@H]5O4)CC(=O)C[C@@H]3[C@@H](OC)[C@@H](C[C@H](O)CN)O[C@H]3C[C@H]3O[C@@H](CC[C@@H]1O2)C[C@@H](C)C3=C | 19.2% [at 29.8 µM] (inactive) | 
4 | O=C(NCCc1nc2ccccc2n1CCOc1cccc(Br)c1)C1CCCCC1 | -15.1% [at 57.5 µM] (inactive) | 
5 | Clc1cccc(-n2ncc3c(NCCc4ccccc4)ncnc32)c1 | -0.791% (inactive) | 
6 | O=S(=O)(c1ccc2c(c1)OCCO2)N1CCN(S(=O)(=O)c2cc(F)ccc2F)CC1 | 0.151% (inactive) | 
7 | CCn1c(=O)c2cc(C(=O)NCCc3ccc(Cl)cc3)sc2c2ccccc21 | 4.04% (inactive) | 
8 | Cc1cccc(N2CCN(C(=O)c3cc4c(=O)oc5ccccc5c4s3)CC2C)c1 (stereo not given) | 1.45% (inactive) | 
9 | CCc1ccc(CNC(=O)c2cc3c(=O)n(CC)c4ccccc4c3s2)cc1 | -6.25% (inactive) | 
10 | COc1ccc(C2Nc3ccccc3C(=O)N2Cc2ccc(Cl)cc2)cc1COc1ccc(NC(C)=O)cc1 (stereo not given) | 32.5% (inactive) | 
11 | Cc1cc2c(s1)c1cnn(Cc3c(F)cccc3Cl)c(=O)c1n2C | 12.9% (inactive) | 
12 | O=C(Nc1ccc(S(=O)(=O)Nc2nccs2)cc1)C1CC(OCc2ccccc2)C1 (stereo not given) | 3.69% (inactive) | 
13 | NC(=O)C1CCN(c2ncc(-c3ccc(Cl)cc3)s2)CC1 | 4.39% (inactive) | 
14 | O=C(Nc1ccc(S(=O)(=O)N2CCC(c3nc4ccccc4s3)CC2)cc1)c1ccccc1F | 7.07% (inactive) | 
15 | Cc1cccc(C2N=C(Nc3nc4ccccc4o3)NC3=C2C(=O)CCC3)c1 (stereo not given) | 15.6% (inactive) | 
16 | O=C(C[C@H]1CC[C@@H](C(=O)Nc2ccc(S(=O)(=O)Nc3nccs3)cc2)C1)c1ccccc1 | -12.4% (inactive) | 
17 | CC(C)c1ccc(C2CC(=O)N3CN(C4CCCCC4)CSC3=C2C#N)cc1 (stereo not given) |  | 11.2 µM (active)
18 | CCCn1c(-c2ccc(F)cc2)nc2c(NCC3CCCN3CC)nc(C)nc21 (stereo not given) | -15.7% (inactive) | 
19 | CCN(CC)CCNC(=O)c1c(C)[nH]c(C=C2C(=O)Nc3ccc(F)cc32)c1C |  | 44.1 µM (active)
20 | CCN(CC)CCNc1ncnc2c1cnn2-c1cc(Cl)ccc1C | -7.62% (inactive) | 
21 | Cc1cc(Nc2cc(C)c(C#N)c(NC(C)CCCC(C)(C)O)n2)n[nH]1 (stereo not given) | -16.6% (inactive) | 
22 | COc1cccc(CNc2ccc(S(=O)(=O)Nc3cccs3)cc2)c1O | -9.49% [at 29.8 µM] (inactive) | 
23 | O=C(CNC(=O)c1ccc(Cl)c(C(F)(F)F)c1)OC(C(=O)Nc1cc(C(F)(F)F)ccc1Cl)c1ccccc1 (stereo not given) | 6.81% (inactive) | 

Row | Compound | activity change, negative = inhibition | Potency
24 | CCOc1ccc(NC(=O)c2c(NC(=O)Cc3ccccc3)sc3c2CCCCC3)cc1 |  | 44.7 µM (active)
25 | Cc1ccc(OCCn2c(CCNC(=O)c3ccccc3C(F)(F)F)nc3ccccc32)cc1 |  | inactive
26 | COc1ccc(CC(=O)Nc2ccc(-c3nc4ccccc4s3)c(C)c2)cc1 | 1.27% (inactive) | 
27 | Nc1ccccc1N |  | 22.4 µM (active)
28 | O=C1CC(c2c[nH]c3ccc(F)cc23)C(=O)N1 (stereo not given) | 7.14% (inactive) | 
29 | CCOC(=O)c1scc(-c2ccccc2)c1S(=O)(=O)Nc1ccccc1F | 0.149% (inactive) | 
30 | Cc1sc(NC(=O)Cc2ccc3c(c2)OCO3)nc1-c1ccc2c(c1)CCN2 | 4.99% (inactive) | 
31 | Cc1cccc2nc(-c3ccc(Cl)s3)c(Nc3ccc4c(c3)OCCO4)n12 |  | 1.78 µM (active)
32 | Cc1cn([C@H]2C[C@H](N[S+](=O)([O-])Cc3ccc(Cl)cc3)[C@@H](CO)O2)c(=O)[nH]c1=O | 1.89% (inactive) | 
33 | C=Cc1c(C)c2cc3nc(cc4[nH]c(cc5nc(cc1[nH]2)C(C)=C5CCC(=O)O)c(CCC(=O)OC)c4C)[C@@]1(C)C3=CC=C(C(=O)OC)[C@H]1C(=O)OC |  | 50.1 µM (active)
34 | C(#Cc1cccs1)c1cccnc1 | 7.74% [at 57.5 µM] (inactive) | 
35 | Cc1ccc(-c2ccc(=O)n(CCNC(C)c3ccco3)n2)cc1 (stereo not given) | -3.03% (inactive) | 
36 | Cc1nn2c(=O)cc(COC(=O)c3cccc(NC(=O)COc4ccccc4Cl)c3)nc2s1 | -5.59% (inactive) | 
37 | Cc1ccc(C(=O)Nc2cccc(C(F)(F)F)c2)cc1Nc1nc(-c2cccnc2)nc2c1cnn2C |  | inactive and 21.5 µM (active)
38 | Cc1cc(C)cc(OC(C)C(=O)Nc2nc3c(s2)CCCC3)c1 (stereo not given) | 5.1% (inactive) | 
39 | NC(=O)C1CCN(c2nc(-c3cccc(F)c3)cs2)CC1 | -0.0933% (inactive) | 
40 | Cc1ccc(C)c(N2CCN(CCCNC(=O)Nc3ccc(Cl)cc3)CC2)c1 | -18.2% (inactive) | 
41 | Cc1[nH]c(/C=C2\C(=O)Nc3ccc(S(=O)(=O)Cc4c(Cl)cccc4Cl)cc32)c(C)c1C(=O)N1CCC[C@@H]1CN1CCCC1 |  | 11.2 µM (active)
42 | Cc1ccc(C(=O)Nc2ccc(S(=O)(=O)Nc3nccs3)cc2)cc1C | -14.7% (inactive) | 
43 | CNc1oc(-c2cccc(Cl)c2Cl)nc1C#N | -4.37% (inactive) | 
44 | O=C(Nc1ccccn1)c1sc2ccc([N+](=O)[O-])cc2c1Cl | 3.22% (inactive) | 
45 | Cn1c2cc(B(O)O)sc2c2cnn(Cc3ccccc3F)c(=O)c21 | 17.4% (inactive) | 
